5 molecules from PubChem BioAssay (EPA / NIEHS) can be followed below.

Each structure is given as a SMILES string. Calls of active or inactive are those of the source. Rule for the calls: active = hit-call score of the fitted dose curve at least 0.9, where 1 is the maximum; inactive = score below 0.9.

Read-out in assay [1]: Tissue plasminogen activator (tPA), PLAT (gene 5327)
In words: BSK_BE3C_tPA: BioMAP Diversity Plus: BE3C Assay for Tissue plasminogen activator (tPA) Biomarker Activity (AID 2283041).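 For outcome: tPA level quantified by ELISA one day after compound addition.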 Particulars: primary human bronchial epithelial cells; actives raise or lower the signal. An outline of the steps: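 Using human lung primary bronchial epithelial cells, tPA was measured by ELISA 24 h after dosing; data fitted relative to DMSO.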

Read-out in assay [2]: Interleukin-8 (IL8), CXCL8 (gene 3576)
In words: BSK_CASM3C_IL8: BioMAP Diversity Plus: CASM3C Assay for Interleukin-8 (IL8) Biomarker Activity (AID 2283042).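 Note: IL-8 protein level quantified by ELISA.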 As to conditions: primary human coronary artery smooth muscle cells; actives raise or lower the signal.

Read-out in assay [3]: Human Leukocyte Antigen - DR isotype (HLADR), HLA-DRA (gene 3122)
In words: BSK_CASM3C_HLADR: BioMAP Diversity Plus: CASM3C Assay for Human Leukocyte Antigen - DR isotype (HLADR) Biomarker Activity (AID 2283043).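 Note: cell-surface HLA-DR protein level quantified by ELISA.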 As to conditions: primary human coronary artery smooth muscle cells; actives raise or lower the signal.

Read-out in assay [4]: Macrophage colony-stimulating factor (MCSF), CSF1 (gene 1435)
Kind of assay: BSK_CASM3C_MCSF: BioMAP Diversity Plus: CASM3C Assay for Macrophage colony-stimulating factor (MCSF) Biomarker Activity (AID 2283044).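 Note: M-CSF protein amount quantified by ELISA after 24 h exposure.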 As to conditions: primary human coronary artery smooth muscle cells; actives raise or lower the signal.

Read-out in assay [5]: Low-density lipoprotein receptor (LDLR), LDLR (gene 3949)
Kind of assay: BSK_CASM3C_LDLR: BioMAP Diversity Plus: CASM3C Assay for Low-density lipoprotein receptor (LDLR) Biomarker Activity (AID 2283045).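 Note: LDLR protein level on the cell surface quantified by ELISA.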 Particulars: primary human coronary artery smooth muscle cells; actives raise or lower the signal.

Read-out in assay [6]: Monocyte Chemoattractant Protein-1 (MCP1), CCL2 (gene 6347)
In words: BSK_CASM3C_MCP1: BioMAP Diversity Plus: CASM3C Assay for Monocyte Chemoattractant Protein-1 (MCP1) Biomarker Activity (AID 2283046).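 Note: MCP-1 level quantified by ELISA 24 h after dosing.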 Particulars: primary human coronary artery smooth muscle cells; actives raise or lower the signal.

Assay [7] is described as follows: BSK_CASM3C_Proliferation: Cell Proliferation Assessment in the BioMAP Diversity Plus: CASM3C Assay (AID 2283047).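 Note: sulforhodamine B total protein stain as relative cell number at 560 nm; sub-confluent cells exposed 48 h before staining; fitted both ways against DMSO so gain or loss of cell number.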 Particulars: primary human coronary artery smooth muscle cells.
Read-out in assay [8]: Monokine induced gamma interferon (MIG), CXCL9 (gene 4283)
In words: BSK_CASM3C_MIG: BioMAP Diversity Plus: CASM3C Assay for Monokine induced gamma interferon (MIG) Biomarker Activity (AID 2283048).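 Note: MIG protein level measured by ELISA.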 As to conditions: primary human coronary artery smooth muscle cells; actives raise or lower the signal.

Read-out in assay [9]: serum amyloid A (SAA), SAA1 (gene 6288)
In words: BSK_CASM3C_SAA: BioMAP Diversity Plus: CASM3C Assay for serum amyloid A (SAA) Biomarker Activity (AID 2283049).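 Note: SAA protein level quantified by ELISA.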 Particulars: primary human coronary artery smooth muscle cells; actives raise or lower the signal.

A short description of assay [10]: BSK_CASM3C_SRB: Viability Assessment in the BioMAP Diversity Plus: CASM3C Assay (AID 2283050).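 Note: total protein by SRB staining as cytotoxicity measure in parallel cultures; cells exposed to compound for 24 h.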 As to conditions: primary human coronary artery smooth muscle cells.
Read-out in assay [11]: Thrombomodulin, THBD (gene 7056)
In words: BSK_CASM3C_Thrombomodulin: BioMAP Diversity Plus: CASM3C Assay for Thrombomodulin Biomarker Activity (AID 2283051).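 Note: thrombomodulin protein level measured by ELISA 24 h after dosing.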 As to conditions: primary human coronary artery smooth muscle cells; actives raise or lower the signal.

Read-out in assay [12]: Tissue Factor, F3 (gene 2152)
In words: BSK_CASM3C_TissueFactor: BioMAP Diversity Plus: CASM3C Assay for Tissue Factor Biomarker Activity (AID 2283052).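 Note: cell surface tissue factor protein level read by ELISA.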 As to conditions: primary human coronary artery smooth muscle cells; actives raise or lower the signal.

Read-out in assay [13]: Interferon-gamma inducible Protein 10 (IP10), CXCL10 (gene 3627)
In words: BSK_hDFCGF_IP10: BioMAP Diversity Plus: hDFCGF Assay for Interferon-gamma inducible Protein 10 (IP10) Biomarker Activity (AID 2283053). As to conditions: primary human foreskin fibroblasts; actives raise or lower the signal. Summed up: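 Chemical-treated human skin fibroblasts (primary) were sampled at 24 h for IP-10 by ELISA. Both increases and decreases relative to DMSO were scored.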

Read-out in assay [14]: Urokinase-type plasminogen activator receptor (uPAR), PLAUR (gene 5329)
In words: BSK_CASM3C_uPAR: BioMAP Diversity Plus: CASM3C Assay for Urokinase-type plasminogen activator receptor (uPAR) Biomarker Activity (AID 2283054).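 Note: cell-surface uPAR protein level quantified by ELISA.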 As to conditions: primary human coronary artery smooth muscle cells; actives raise or lower the signal.

Read-out in assay [15]: Vascular cell adhesion molecule 1 (VCAM1), VCAM1 (gene 7412)
In words: BSK_CASM3C_VCAM1: BioMAP Diversity Plus: CASM3C Assay for Vascular cell adhesion molecule 1 (VCAM1) Biomarker Activity (AID 2283055).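 Note: VCAM-1 protein level quantified by ELISA on the cells.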 Particulars: primary human coronary artery smooth muscle cells; actives raise or lower the signal.

Read-out in assay [16]: Collagen III, COL3A1 (gene 1281)
Kind of assay: BSK_hDFCGF_CollagenIII: BioMAP Diversity Plus: hDFCGF Assay for Collagen III Biomarker Activity (AID 2283056). As to conditions: primary human foreskin fibroblasts; actives raise or lower the signal. An outline of the steps: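 Cells: human foreskin fibroblasts, primary. Dosing followed by 24 h incubation, then ELISA for collagen III. Both increases and decreases scored relative to DMSO.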

Read-out in assay [17]: Epidermal growth factor receptor (EGFR), EGFR (gene 1956)
In words: BSK_hDFCGF_EGFR: BioMAP Diversity Plus: hDFCGF Assay for Epidermal growth factor receptor (EGFR) Biomarker Activity (AID 2283057). As to conditions: primary human foreskin fibroblasts; actives raise or lower the signal. Summed up:
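Cell-based multiplexed assay in primary human foreskin fibroblasts. EGFR is read by ELISA 24 h after treatment and compared with DMSO controls.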

Read-out in assay [18]: Interleukin-8 (IL8), CXCL8 (gene 3576)
In words: BSK_hDFCGF_IL8: BioMAP Diversity Plus: hDFCGF Assay for Interleukin-8 (IL8) Biomarker Activity (AID 2283058). As to conditions: primary human foreskin fibroblasts; actives raise or lower the signal. Summed up: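 IL-8 levels from compound-treated primary human fibroblasts were read by ELISA at 24 h, with DMSO serving as baseline for bidirectional fitting.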

The nature of assay [19]: BSK_hDFCGF_Proliferation: Cell Proliferation Assessment in the BioMAP Diversity Plus: hDFCGF Assay (AID 2283059).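 Note: curves fitted for both rise and fall of signal versus DMSO baseline.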 Particulars: primary human foreskin fibroblasts. An outline of the steps:
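Sub-confluent human foreskin fibroblast cultures receive test chemical […]. Relative cell number is quantified by sulforhodamine B staining (0.1%, after 10% TCA fixation) at 560 nm, with bidirectional fitting referenced to DMSO.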

Read-out in assay [20]: Macrophage colony-stimulating factor (MCSF), CSF1 (gene 1435)
Kind of assay: BSK_hDFCGF_MCSF: BioMAP Diversity Plus: hDFCGF Assay for Macrophage colony-stimulating factor (MCSF) Biomarker Activity (AID 2283060). As to conditions: primary human foreskin fibroblasts; actives raise or lower the signal. Summed up:
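M-CSF levels, determined by ELISA, are taken at 24 h after dosing human skin fibroblasts. Responses in either direction are fitted with DMSO serving as the baseline.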

Turning to `Cc1cccc([N+](=O)[O-])c1`, the outcome in [1], in assay [2], in assay [3], in [4], in assay [5] and in assay [6] was inactive. Further, the result in [7], in [8], in [9], in [10], in [11] and in [12] was inactive. The outcome in assay [13], in assay [14], in assay [15], in [16], in assay [17] and in assay [18] was inactive. In addition, the outcome in [19] and in [20] was inactive.

With `CCCCCCCCCC[N+](C)(C)CCCCCCCCCC`, the AC50 in [1] is 3.61 µM (active); in assay [2], 5.54 µM (active); in [3], 4.72 µM (active); in assay [4], 3.08 µM (active); in assay [5] it was 5.09 µM (active); in assay [6], 4.41 µM (active). For the same molecule, the AC50 in [7] is 2.67 µM (active); in [8] it was 8.03 µM (active); in assay [9], 5.46 µM (active); in assay [10] it was 5.43 µM (active); in assay [12] it was 1.69 µM (active); in assay [13] it was 2.44 µM (active). Moreover, the AC50 is 3.56 µM (active) in assay [14]; 5.15 µM (active) in assay [15]; 1.76 µM (active) in [16]; 1.22 µM (active) in assay [17]; 3.01 µM (active) in assay [18]; 0.154 µM (active) in [19]. In [20], the AC50 is 2.04 µM (active). The outcome in assay [11] was inactive.

For the molecule `O=C(NC(=O)c1cc(F)c(F)cc1Cl)Nc1cc(F)ccc1N1CCC(C(=O)O)CC1`, the result in assay [1], in assay [2], in [3], in assay [4], in [5] and in [6] was inactive. Further, the result in assay [7], in assay [8], in assay [9], in assay [10], in [11] and in assay [12] was inactive. The result in assay [13], in assay [14], in [15], in assay [16], in assay [17] and in [18] was inactive. The outcome in assay [19] and in assay [20] was inactive.

`CCC(C)(CC)c1cc(NC(=O)c2c(OC)cccc2OC)on1`: the result in [1], in assay [2], in assay [3], in assay [4], in assay [5] and in [6] was inactive. Further, the result in assay [7], in assay [8], in [9], in assay [10], in [11] and in [12] was inactive. In addition, the result in assay [13], in [14], in assay [15], in [16], in [17] and in assay [18] was inactive. The result in assay [19] and in assay [20] was inactive.

Regarding `Cc1ccccc1O`, the outcome in assay [1], in [2], in assay [3], in assay [4], in assay [5] and in assay [6] was inactive. The result in assay [7], in assay [8], in assay [9], in assay [10], in assay [11] and in [12] was inactive. Also, the result in assay [13], in [14], in assay [15], in assay [16], in assay [17] and in assay [18] was inactive. For the same molecule, the outcome in [19] and in [20] was inactive.
